In PubChem BioAssay (NCATS) one finds activity, negative = cell killing data, which are given here for nine compounds.

Inconclusive results are not listed. Values without a mark were called inactive. The call rests on the fitted dose curve; in most records, active means well fitted inhibition curve with a large enough effect; inconclusive means small, poorly fitted or top-dose-only effect; inactive means flat fitted curve, though single readings scatter.
On the % scale 0 is the no-effect control and ±100 the full control effect.

A short description of one assay: Drug repurposing screens with cells derived from glioblastoma tumor samples (AID 1345199). Further: nearly all actives have a fitted effect of over 40% in size. To be noted: GBM patient neurospheres viability, ATP luminescence, 48 h; at 45.9 µM (top of the series); tumour line B. In short, it runs like this: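 Primary testing used CD133+ neurospheres from four GBM patients, seven concentrations, 48 h exposure and ATP-based viability; confirmation added three slower-growing patient lines.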
As to `O=C(Cn1c(=O)sc2ccc(Cl)cc21)N1CCN(CCO)CC1`, the activity, negative = cell killing was -0.42%.
The same measure, in the same setting: for `CC(C)(C)NC(=O)[C@H]1CC[C@H]2[C@@H]3CC=C4C=C(C(=O)O)CC[C@]4(C)[C@H]3CC[C@]12C` the value was -3.87%.
Still for that read-out and setting: for `Cc1cc(-n2c(=O)[nH]c(=O)n(C)c2=O)ccc1Oc1ccc(S(=O)(=O)C(F)(F)F)cc1` the value was -20.8%.
Still for that read-out and setting: next, `CCCCCCCCCCCCCCCC(=O)O[C@@H]1CC(C)=C(/C=C/C(C)=C/C=C/C(C)=C/C=C/C=C(C)/C=C/C=C(C)/C=C/C2=C(C)C[C@@H](OC(=O)CCCCCCCCCCCCCCC)CC2(C)C)C(C)(C)C1`: -12.7%; `COc1ccc(CNCC(O)COc2ccc3[nH]c(=O)ccc3c2)cc1OC` (stereo not given): -3.95%; `COc1ccc(C2NC(=S)N3C(c4ccc(OC)c(OC)c4)NC(=S)N23)cc1OC` (stereo not given): -19.2%.
For `CC(C)(C)CC(=O)OCC(=O)[C@@]12OC(C)(C)O[C@@H]1C[C@H]1[C@@H]3CCC4=CC(=O)C=C[C@]4(C)[C@@]3(F)[C@@H](O)C[C@@]12C`, the activity, negative = cell killing was -19.8%.
`O=C(O)c1ccccc1[O-].O=C(O)c1ccccc1[O-].[Zn+2]`: the activity, negative = cell killing is -5.99%.

Staying with this assay, now noted: GBM patient neurospheres viability, ATP luminescence, 48 h; at 45.9 µM (top of the series); tumour line D.
As for `O=C(Cn1c(=O)sc2ccc(Cl)cc21)N1CCN(CCO)CC1`, the activity, negative = cell killing was -6.64%.
On the same count and under the same terms, for `CC(C)(C)NC(=O)[C@H]1CC[C@H]2[C@@H]3CC=C4C=C(C(=O)O)CC[C@]4(C)[C@H]3CC[C@]12C` the value was 0.505%; for `COc1ccc(CNCC(O)COc2ccc3[nH]c(=O)ccc3c2)cc1OC` (stereo not given), -26.6%; for `COc1ccc(C2NC(=S)N3C(c4ccc(OC)c(OC)c4)NC(=S)N23)cc1OC` (stereo not given), -8.84%.
On the same count and under the same terms, next, `O=C(O)c1ccccc1[O-].O=C(O)c1ccccc1[O-].[Zn+2]`: -6.7%.

The same assay, now with this note: GBM patient neurospheres viability, ATP luminescence, 48 h; at 46.1 µM (top of the series); tumour line C.
On to `CCCCCCCC(=O)CC[C@@H]1[C@@H](C/C=C\CCCC(=O)OC(C)C)[C@@H](O)C[C@H]1O`, for which the activity, negative = cell killing is -21.1%.
Same read-out and setting: for `O=C(Cn1c(=O)sc2ccc(Cl)cc21)N1CCN(CCO)CC1` the value was 15.7%; for `CC(C)(C)NC(=O)[C@H]1CC[C@H]2[C@@H]3CC=C4C=C(C(=O)O)CC[C@]4(C)[C@H]3CC[C@]12C`, -11%; for `COc1ccc(CNCC(O)COc2ccc3[nH]c(=O)ccc3c2)cc1OC` (stereo not given), 15.6%.
For `COc1ccc(C2NC(=S)N3C(c4ccc(OC)c(OC)c4)NC(=S)N23)cc1OC` (stereo not given), the activity, negative = cell killing is 3.81%.
Consider `CC(C)(C)CC(=O)OCC(=O)[C@@]12OC(C)(C)O[C@@H]1C[C@H]1[C@@H]3CCC4=CC(=O)C=C[C@]4(C)[C@@]3(F)[C@@H](O)C[C@@]12C`, for which the activity, negative = cell killing is -0.929%.
On the same count and under the same terms, next, `O=C(O)c1ccccc1[O-].O=C(O)c1ccccc1[O-].[Zn+2]`: -14.8%.
